Data published in PubChem BioAssay (Tox21).
Inconclusive results are not listed. Some structures have more than one record in an assay (separate samples or runs), and their calls can disagree. Activity calls are given as the source filed them. Unless noted, calls come from the whole dose curve; as a rule, active = well fitted curve in the direction sought with a large enough effect in the repeat runs; inconclusive = weak or mixed curves; inactive = no such curve, though single readings can be large; an effect the other way counts as inactive or inconclusive.

Legend:
[1] = A CellTox Green Cytotoxicity Assay to monitor cytotoxicity in HEK293 cells - 32 hour (AID 1224881); conditions: CellTox Green fluorescence; series mostly up to 76.8 µM; note: nearly all actives have a fitted effect of over 40% in size
Outline: (§1)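 Dead-cell fluorescence measured kinetically: asymmetric cyanine dye, HEK293, 600 cells/well, 5 h settle, 23 nL cpd/DMSO, 37 C, reads 0–40 h every 8 h.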

[2] = A CellTox Green Cytotoxicity Assay to monitor cytotoxicity in HepG2 cells - 0 hour (AID 1224882); conditions: CellTox Green fluorescence; series mostly up to 76.8 µM; note: nearly all actives have a fitted effect of over 35% in size
Outline: (§2)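 First, HepG2 cells (600/well) mixed with reagent were plated; second, after 5 h at 37 C they received compounds via pintool; third, fluorescence was measured at 0 h through 40 h at 8 h intervals.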

[3] = A CellTox Green Cytotoxicity Assay to monitor cytotoxicity in HepG2 cells - 32 hour (AID 1224883); conditions: CellTox Green fluorescence; series mostly up to 76.8 µM; note: nearly all actives have a fitted effect of over 50% in size
Outline: as §2

[4] = A CellTox Green Cytotoxicity Assay to monitor cytotoxicity in HEK293 cells - 8 hour (AID 1224884); conditions: CellTox Green fluorescence; series mostly up to 76.8 µM; note: nearly all actives have a fitted effect of over 35% in size
Outline: as §1

[5] = qHTS RealTime-Glo MT Cell Viability Assay in HepG2 cells - 16 hour (AID 1224885); conditions: RealTime-Glo luminescence; series mostly up to 76.8 µM; note: nearly all actives have a fitted effect of over 50% in size
Outline: (§3)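 Tox21 10K library screened in qHTS format on HepG2 cells carrying RealTime-Glo reagents. Compounds were added after a 5 h preincubation, and the luminescent signal from continuous culture was measured repeatedly during 40 h treatment.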

[6] = qHTS RealTime-Glo MT Cell Viability Assay in HEK293 cells - 24 hour (AID 1224886); conditions: RealTime-Glo luminescence; series mostly up to 76.8 µM; note: top concentration of the series differs between compounds; nearly all actives have a fitted effect of over 50% in size
Outline: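 Luminescence generated by NanoLuc from substrate produced by living HEK293 cells served as the viability signal. Each value reflects the reading at its stated time point during continuous 40 h compound exposure at 37 C.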

[7] = qHTS RealTime-Glo MT Cell Viability Assay in HEK293 cells - 8 hour (AID 1224887); conditions: RealTime-Glo luminescence; series mostly up to 76.8 µM; note: top concentration of the series differs between compounds; nearly all actives have a fitted effect of over 50% in size
Outline: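 600 HEK293 cells per well, dispensed already mixed with RealTime-Glo MT reagents. Compound dosing came 5 h later. The same wells were read for luminescence at 0, 8, 16, 24, 32 and 40 h of exposure at 37 C.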

[8] = A CellTox Green Cytotoxicity Assay to monitor cytotoxicity in HEK293 cells - 16 hour (AID 1224888); conditions: CellTox Green fluorescence; series mostly up to 76.8 µM; note: nearly all actives have a fitted effect of over 35% in size
Outline: as §1

[9] = qHTS RealTime-Glo MT Cell Viability Assay in HepG2 cells - 0 hour (AID 1224889); conditions: RealTime-Glo luminescence; series mostly up to 76.8 µM; note: nearly all actives have a fitted effect of over 50% in size
Outline: as §3

[10] = A CellTox Green Cytotoxicity Assay to monitor cytotoxicity in HepG2 cells - 8 hour (AID 1224890); conditions: CellTox Green fluorescence; series mostly up to 76.8 µM; note: nearly all actives have a fitted effect of over 45% in size
Outline: as §2

[11] = qHTS assay to identify small molecule antagonists of the estrogen receptor alpha (ER-alpha) signaling pathway using the BG1 cell line in the presence of 0.1 nM 17-beta-estradiol - cell viability counter screen (AID 1259241); conditions: VM7Luc4E2 (BG1) viability, CellTiter-Fluor protease, 22 h, 0.1 nM estradiol agonist added; series mostly up to 92.4 µM; note: nearly all actives have a fitted effect of over 40% in size
Outline: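 VM7Luc4E2, 4,000 cells/well, phenol red-free medium + 10% charcoal-stripped FBS; 24 hr plating; cpd + 0.1 nM E2 final, 22 hr 37C/5% CO2; CellTiter-Fluor 30 min, fluorescence.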

[12] = qHTS assay to identify small molecule antagonists of the androgen receptor (AR) signaling pathway using the MDA cell line in the presence of 0.5 nM R1881 - cell viability counter screen (AID 1259242); conditions: MDA-kb2 viability, CellTiter-Fluor protease fluorescence, 16 h; series mostly up to 92.4 µM; note: nearly all actives have a fitted effect of over 45% in size
Outline: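 qHTS format. MDA-kb2 (MMTV-luc, AR/GR responsive) + cpd + 0.5 nM R1881 final, 16 hr 37C/0% CO2 → CellTiter-Fluor 30 min → fluorescence intensity.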

[13] = qHTS assay to identify small molecule HDAC inhibitors (AID 1259364); conditions: HCT-116 HDAC-Glo I/II luminescence, 2 h; series mostly up to 92.4 µM; note: potency is the fitted concentration of half-maximal effect;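 note: wild-type HCT-116 cells with endogenous class I/II HDAC activity; nearly all actives have a fitted effect of over 45% in size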
Outline: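 Quantitative high-throughput format: overnight-seeded HCT-116 cells got compounds for 2 hr at 37C; HDAC-Glo I/II reagent added, 30 min RT, luminescence measured.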

[14] = qHTS assay to identify small molecule HDAC inhibitors - cell viability counter screen (AID 1259365); conditions: HCT-116 viability, CellTiter-Glo ATP luminescence, 2 h; series mostly up to 92.4 µM; note: nearly all actives have a fitted effect of over 50% in size
Outline: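 Luminescence from CellTiter-Glo, developed 30min at room temperature, reports viability of wild-type HCT-116 cells treated 2hr with compounds at 37 C and 5% CO2 after overnight plating.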

[15] = qHTS assay to identify small molecule agonists of the sonic hedgehog signaling (Shh) pathway - cell viability counter screen (AID 1259366); conditions: NIH/3T3 Gli1-Luc viability, CellTiter-Fluor, 24 h; series mostly up to 92.4 µM; note: nearly all actives have a fitted effect of over 50% in size; note: potency is the fitted concentration of half-maximal effect
Outline: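 Cytotoxicity counter screen run in the same wells as the Shh reporter assay. NIH/3T3 cells carrying a Gli1 response element–driven luciferase were treated with DMSO-dissolved compounds for 24hr, and live-cell protease activity was measured with CellTiter-Fluor.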

[16] = qHTS assay to identify small molecule antagonists of the sonic hedgehog signaling (Shh) pathway - cell viability counter screen (AID 1259367); conditions: NIH/3T3 Gli1-Luc viability, CellTiter-Fluor, 24 h; series mostly up to 92.4 µM; note: nearly all actives have a fitted effect of over 55% in size; note: potency is the fitted concentration of half-maximal effect
Outline: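 Fluorescence read-out (CellTiter-Fluor, 1 hr at 37C) taken after 23 hr compound treatment of 3T3 Gli1-Luc cells stimulated with conditioned medium. Cells were seeded at 2,000 per well and pre-incubated 4 hr.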

[17] = qHTS assay to identify small molecule agonists of the sonic hedgehog signaling (Shh) pathway (AID 1259368; calls by dose curve;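 note: NIH/3T3-derived 3T3Gli1-Luc cells carrying a stable Gli1-driven firefly luciferase reporter; nearly all actives have a fitted effect of over 15% in size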); conditions: NIH/3T3 Gli1-Luc reporter, luciferase, 24 h, stronger effect = higher value; series mostly up to 92.4 µM
Outline: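 Quantitative high-throughput format using a Gli1-driven firefly luciferase reporter line derived from NIH/3T3 cells. After a 24 hr compound treatment at 37 C and 5% CO2, luminescence reported Gli1 response element activity.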

[18] = molecular target: Estrogen receptor (Homo sapiens) (UniProt P03372); experiment: qHTS assay to identify small molecule antagonists of the estrogen receptor alpha (ER-alpha) signaling pathway using the BG1 cell line in the presence of 0.1 nM 17-beta-estradiol (AID 1259244); conditions: VM7Luc4E2 (BG1) ERE-luciferase, antagonist mode, 0.1 nM E2, 22 h; series mostly up to 92.4 µM; note: nearly all actives have a fitted effect of over 50% in size
Outline: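 Reporter is a stably transfected luciferase under four estrogen responsive elements in VM7Luc4E2 cells expressing native full-length ER-alpha; inhibition of 0.1 nM (final) 17beta-estradiol-driven signal over 22 h is read by luminescence.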

[19] = molecular target: Androgen receptor (Homo sapiens) (UniProt P10275); experiment: qHTS assay to identify small molecule antagonists of the androgen receptor (AR) signaling pathway using the MDA cell line in the presence of 0.5 nM R1881 (AID 1259243); conditions: MDA-kb2 MMTV-luciferase, R1881 0.5 nM, 16 h; series mostly up to 92.4 µM; note: nearly all actives have a fitted effect of over 50% in size
Outline: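 Antagonist mode quantitative HTS in MDA-kb2 MMTV-luciferase cells, agonist R1881 at 0.5 nM final, 16 hr exposure at 37C and 0% CO2, luminescent detection.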

[20] = qHTS assay to identify small molecule phospholipidosis (PLD) inducers (AID 1259344; active = well fitted curve in the direction sought with a large enough effect; an effect the other way counts as inactive or inconclusive); conditions: HepG2 phospholipidosis, LipidTOX Red imaging, 24 h; series mostly up to 38.3 µM
Outline: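 Read-out is LipidTOX Red fluorescence (ex 595/em 615) imaged in HepG2 cells after 24 h compound exposure at 37 C, with Hoechst nuclear counterstain (ex 352/em 461) allowing per-cell normalisation.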

Measured: Potency

Chain of Androgen receptor (Homo sapiens) (P10275 whole entry, looked up): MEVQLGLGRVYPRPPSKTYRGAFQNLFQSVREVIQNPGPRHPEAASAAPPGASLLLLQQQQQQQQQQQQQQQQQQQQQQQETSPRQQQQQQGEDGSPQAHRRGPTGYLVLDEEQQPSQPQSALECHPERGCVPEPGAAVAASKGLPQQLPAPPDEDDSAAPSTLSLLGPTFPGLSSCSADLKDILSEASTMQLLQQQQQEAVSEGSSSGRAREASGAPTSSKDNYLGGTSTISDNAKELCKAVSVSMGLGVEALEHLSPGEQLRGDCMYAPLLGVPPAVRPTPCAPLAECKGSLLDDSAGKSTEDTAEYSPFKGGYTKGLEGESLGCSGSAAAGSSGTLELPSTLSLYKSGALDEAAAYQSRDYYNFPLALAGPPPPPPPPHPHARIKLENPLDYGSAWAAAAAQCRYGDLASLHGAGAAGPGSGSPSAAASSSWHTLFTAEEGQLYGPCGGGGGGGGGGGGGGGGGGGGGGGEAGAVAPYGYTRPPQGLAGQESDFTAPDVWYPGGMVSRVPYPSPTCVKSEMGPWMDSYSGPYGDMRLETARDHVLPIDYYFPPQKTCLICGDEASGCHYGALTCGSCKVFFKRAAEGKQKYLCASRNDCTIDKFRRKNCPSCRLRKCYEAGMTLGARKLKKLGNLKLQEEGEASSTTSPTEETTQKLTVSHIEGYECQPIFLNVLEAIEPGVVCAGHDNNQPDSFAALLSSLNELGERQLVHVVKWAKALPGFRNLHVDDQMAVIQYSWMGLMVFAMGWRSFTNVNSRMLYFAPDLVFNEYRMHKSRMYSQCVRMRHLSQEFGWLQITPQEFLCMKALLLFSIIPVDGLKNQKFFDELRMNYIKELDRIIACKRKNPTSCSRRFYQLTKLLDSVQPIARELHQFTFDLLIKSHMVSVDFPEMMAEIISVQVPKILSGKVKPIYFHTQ
Chain of Estrogen receptor (Homo sapiens) (P03372 whole entry, looked up): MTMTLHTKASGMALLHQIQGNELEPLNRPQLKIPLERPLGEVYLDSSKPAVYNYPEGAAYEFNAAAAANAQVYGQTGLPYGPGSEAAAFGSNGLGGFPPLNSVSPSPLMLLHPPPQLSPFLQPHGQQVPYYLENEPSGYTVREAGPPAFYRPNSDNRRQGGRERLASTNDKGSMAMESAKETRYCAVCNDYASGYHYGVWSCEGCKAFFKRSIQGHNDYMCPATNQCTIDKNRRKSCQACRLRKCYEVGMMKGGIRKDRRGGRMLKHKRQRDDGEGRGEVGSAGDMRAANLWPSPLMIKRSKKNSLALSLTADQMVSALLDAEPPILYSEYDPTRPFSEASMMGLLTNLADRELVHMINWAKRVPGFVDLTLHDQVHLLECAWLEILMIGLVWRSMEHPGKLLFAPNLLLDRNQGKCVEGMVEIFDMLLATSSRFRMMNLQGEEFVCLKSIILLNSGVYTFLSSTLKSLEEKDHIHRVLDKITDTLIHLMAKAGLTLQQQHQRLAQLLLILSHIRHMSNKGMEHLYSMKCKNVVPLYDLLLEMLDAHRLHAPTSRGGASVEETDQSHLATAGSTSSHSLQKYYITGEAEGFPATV

COCCOC(=O)c1ccccc1C(=O)OCCOC
not listed: [18] | [19] | [20]
inactive: all other assays above

CCCCCCCC=O
not listed: [10] | [19] | [20]
inactive: all other assays above

Cc1ccc(S(=O)(=O)N=C=O)cc1
16.9 µM (active) and inactive: [15]
23.9 µM (active) and inactive: [16]
not listed: [19] | [20]
inactive: all other assays above

CC(C)CCCCCCCOC(=O)CCCCC(=O)OCCCCCCCC(C)C
not listed: [18] | [19] | [20]
inactive: all other assays above

CCO[Si](CCC#N)(OCC)OCC
not listed: [19] | [20]
inactive: all other assays above

CC(=O)OCCOC(C)=O
not listed: [10] | [19] | [20]
inactive: all other assays above

NCCN1CCNCC1
not listed: [19] | [20]
inactive: all other assays above

NCCCCCCN
not listed: [18] | [19] | [20]
inactive: all other assays above

CC(=O)OCc1ccco1
68.2 µM (active) and inactive: [16]
not listed: [10] | [19] | [20]
inactive: all other assays above

COc1ccc(N)c(C)c1
not listed: [19] | [20]
inactive: all other assays above

CC(C)=CCl
not listed: [10] | [19] | [20]
inactive: all other assays above

CC1(C)S[C@@H]2[C@H](NC(=O)COc3ccccc3)C(=O)N2[C@H]1C(=O)O
not listed: [19] | [20]
inactive: all other assays above

CCNC(=S)NCC
not listed: [19] | [20]
inactive: all other assays above

O=C(O)c1ccc(C(=O)O)c(C(=O)O)c1
not listed: [20]
inactive: all other assays above

O=C1c2ccccc2CCc2ccccc21
active: [13] 27.9 µM
not listed: [18] | [19] | [20]
inactive: all other assays above

CCNc1ccccc1
not listed: [10] | [18] | [20]
inactive: all other assays above

C=CC(C)CCCC(C)(C)O (stereo not given)
not listed: [19] | [20]
inactive: all other assays above

CC(C)OC(=O)COc1ccc(Cl)cc1Cl
not listed: [19] | [20]
inactive: all other assays above

CC(=O)OCc1ccccc1
not listed: [20]
inactive: all other assays above

CC(=O)CC(C)(C)O
not listed: [20]
inactive: all other assays above

CC(CCl)OP(=O)(OC(C)CCl)OC(C)CCl (stereo not given)
not listed: [19] | [20]
inactive: all other assays above

CCCCCCO
not listed: [10] | [19] | [20]
inactive: all other assays above

C=CCCCCCCCCC(=O)O
not listed: [18] | [19]
inactive: all other assays above

C=CC[N+](C)(C)CC=C
not listed: [18] | [19] | [20]
inactive: all other assays above

Nc1nc(N)nc(-c2ccccc2)n1
not listed: [19] | [20]
inactive: all other assays above

O=c1[nH]cnc2[nH]ncc12
not listed: [19]
inactive: all other assays above

CC(=O)c1ccc(O)cc1
not listed: [10] | [19] | [20]
inactive: all other assays above

C=C(C)CNCC
not listed: [18] | [19] | [20]
inactive: all other assays above

CSc1ccc(Cl)cc1
not listed: [20]
inactive: all other assays above

CCc1ccccc1CC
not listed: [19] | [20]
inactive: all other assays above

C[Si]1(C)O[Si](C)(C)O[Si](C)(C)O[Si](C)(C)O1
not listed: [19] | [20]
inactive: all other assays above
